{"source": "the supplement of paper PMC10681739", "key": {"[1]": {"target": "T1, ETS1 (UniProt P14921)", "T1 sequence": "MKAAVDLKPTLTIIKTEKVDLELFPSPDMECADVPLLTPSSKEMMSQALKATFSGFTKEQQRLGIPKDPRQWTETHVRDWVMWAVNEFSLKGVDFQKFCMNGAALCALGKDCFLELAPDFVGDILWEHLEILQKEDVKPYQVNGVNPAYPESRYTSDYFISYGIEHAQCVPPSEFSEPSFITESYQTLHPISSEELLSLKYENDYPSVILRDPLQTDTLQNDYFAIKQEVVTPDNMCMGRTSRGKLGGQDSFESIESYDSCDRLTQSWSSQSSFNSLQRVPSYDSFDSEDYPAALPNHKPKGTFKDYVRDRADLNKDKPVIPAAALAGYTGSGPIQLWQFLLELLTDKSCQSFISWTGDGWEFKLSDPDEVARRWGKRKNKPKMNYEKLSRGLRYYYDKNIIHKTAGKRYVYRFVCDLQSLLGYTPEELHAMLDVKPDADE", "assay": "ETS1 binding intensity (PBM fluorescence), ETS1 alone (arbitrary fluorescence units); higher = stronger binding", "settings": "ETS1 concentration 1 nM; RUNX1 concentration 0 nM"}, "[2]": {"target": "T1, ETS1", "assay": "ETS1 binding intensity (PBM fluorescence) in presence of RUNX1, normalised to ETS1-only experiment (arbitrary fluorescence units); higher = stronger binding", "settings": "ETS1 concentration 1 nM; RUNX1 concentration 25 nM"}}, "data": [{"sequence": "CGTTTGCCTATCTTCCTCCCCACAGAAGCACTCCAT", "values": [{"measurement": "ETS1 binding intensity", "setting": "[1]", "result": 453}, {"measurement": "ETS1 binding intensity", "setting": "[2]", "result": 399}]}, {"sequence": "GTCCCCCGGAACCGTCTCCTCCCCCGCACGCGCCGC", "values": [{"measurement": "ETS1 binding intensity", "setting": "[1]", "result": 516}, {"measurement": "ETS1 binding intensity", "setting": "[2]", "result": 433}]}, {"sequence": "CTTCCCTTGCCCCGGAAAAGGGCGGTAAGAGGGAGC", "values": [{"measurement": "ETS1 binding intensity", "setting": "[1]", "result": 1200}, {"measurement": "ETS1 binding intensity", "setting": "[2]", "result": 1160}]}, {"sequence": "CTGACAGCTTCCGCACAAAGCGCGGTCTATTTCTCC", "values": [{"measurement": "ETS1 binding intensity", "setting": "[1]", "result": 405}, {"measurement": "ETS1 binding intensity", "setting": "[2]", "result": 544}]}, {"sequence": "CTGGCCAGCTCCCACGGATGTGGTAGGCAGGCAGCA", "values": [{"measurement": "ETS1 binding intensity", "setting": "[1]", "result": 965}, {"measurement": "ETS1 binding intensity", "setting": "[2]", "result": 1430}]}, {"sequence": "CTTCAGGGGTGGGGCTTCCTGCCGCAGAGCCGCCTT", "values": [{"measurement": "ETS1 binding intensity", "setting": "[1]", "result": 543}, {"measurement": "ETS1 binding intensity", "setting": "[2]", "result": 557}]}, {"sequence": "ATGTGCGTGTGCACAGGAAAACCACTGCCAGTATTT", "values": [{"measurement": "ETS1 binding intensity", "setting": "[1]", "result": 756}, {"measurement": "ETS1 binding intensity", "setting": "[2]", "result": 789}]}, {"sequence": "GGGCTTCAGCGGATGAACAAGGTTACCACGGGGAGT", "values": [{"measurement": "ETS1 binding intensity", "setting": "[1]", "result": 459}, {"measurement": "ETS1 binding intensity", "setting": "[2]", "result": 504}]}, {"sequence": "CTCCTGAGGAAGTAGTTACAGACACCACAGCGGAGG", "values": [{"measurement": "ETS1 binding intensity", "setting": "[1]", "result": 511}, {"measurement": "ETS1 binding intensity", "setting": "[2]", "result": 491}]}, {"sequence": "CTTCCTTCCCTTCCTTCTGCTCCCTCCCACAGCCGC", "values": [{"measurement": "ETS1 binding intensity", "setting": "[1]", "result": 519}, {"measurement": "ETS1 binding intensity", "setting": "[2]", "result": 436}]}, {"sequence": "AGACCCGGACCGGAACCTTGGCGCGGTGACGCTAGT", "values": [{"measurement": "ETS1 binding intensity", "setting": "[1]", "result": 1050}, {"measurement": "ETS1 binding intensity", "setting": "[2]", "result": 975}]}, {"sequence": "TGCAGCCGCCGCGTCCGGTCCAGCCGCAGGGCCATG", "values": [{"measurement": "ETS1 binding intensity", "setting": "[1]", "result": 536}, {"measurement": "ETS1 binding intensity", "setting": "[2]", "result": 543}]}, {"sequence": "GCAGAAGGAAGTGTGGCTTGGCGCGGTGGCTCACAC", "values": [{"measurement": "ETS1 binding intensity", "setting": "[1]", "result": 475}, {"measurement": "ETS1 binding intensity", "setting": "[2]", "result": 405}]}, {"sequence": "AGGTACTCACCATTCCGGCGGTTGCTACTGTCACTG", "values": [{"measurement": "ETS1 binding intensity", "setting": "[1]", "result": 459}, {"measurement": "ETS1 binding intensity", "setting": "[2]", "result": 428}]}, {"sequence": "TGGGACGAGTGGGCGGAAACAGCCGCAGGTCTCTCT", "values": [{"measurement": "ETS1 binding intensity", "setting": "[1]", "result": 1990}, {"measurement": "ETS1 binding intensity", "setting": "[2]", "result": 2750}]}, {"sequence": "GACACCTGAGAGGATGTGTGGCTTTGTGCTATGAGA", "values": [{"measurement": "ETS1 binding intensity", "setting": "[1]", "result": 769}, {"measurement": "ETS1 binding intensity", "setting": "[2]", "result": 847}]}, {"sequence": "AACAGCTTTTGTCCAGGATGTGGCTTCATAGCCTTG", "values": [{"measurement": "ETS1 binding intensity", "setting": "[1]", "result": 1650}, {"measurement": "ETS1 binding intensity", "setting": "[2]", "result": 2340}]}, {"sequence": "CGTTTCCTGTGGCTGCAGCTCTCCCCACCCACACAC", "values": [{"measurement": "ETS1 binding intensity", "setting": "[1]", "result": 829}, {"measurement": "ETS1 binding intensity", "setting": "[2]", "result": 781}]}]}
